Experimental data: PubChem BioAssay (NCATS)
Records with an inconclusive call do not appear. Unless noted, the call rests on the fitted dose curve; in most records, active means well fitted curve in either direction with a large enough effect (not every such curve was filed as active); inconclusive means small, poorly fitted or top-dose-only effect, or another doubt; inactive means flat fitted curve, though single readings scatter.

Legend:
[1] = AP1 Signaling Pathway (AID 357); details: ME-180 AP-1-bla reporter, EGF-induced, beta-lactamase ratio, 5 h; at 17.2 µM (top of the series) unless noted;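 further: ME-180 reporter cells stimulated with EGF at its EC50 level; on the % scale 0 is the no-effect control and ±100 the full control effect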
In short: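 Cells are seeded overnight, exposed to compound titrations and an EC50 level of EGF for 5 hours at 37 °C, then loaded with CCF4 dye for 2.5 hours. Beta-lactamase activity under the AP-1 element is read as a blue/green ratio.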

[2] = NFAT Signaling Pathway (AID 444); details: Jurkat NFAT-bla M1, carbachol, beta-lactamase ratio, 5 h; at 17.2 µM (top of the series) unless noted;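 further: carbachol stimulus at about its EC50 of 1 µM final; on the % scale 0 is the no-effect control and ±100 the full control effect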
In short: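 Jurkat cells with NFAT-driven β-lactamase reporter and co-expressed M1 receptor, stimulated with carbachol (final 1 uM, ~EC50), compound titration, 5 h at 37 °C. CCF4 loaded 1 h at RT; 460/530 nm ratio gave %activity and AC50.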

[3] = Stat Signaling Pathway (AID 446); details: ME-180 SIE beta-lactamase reporter, IL-6 stimulated, 5 h; at 17.2 µM (top of the series) unless noted;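 further: ME-180 cervical cancer cells given 40 pM IL-6 alongside compound; SIE-controlled beta-lactamase reporter measured as 460/530 nm FRET emission ratio; on the % scale 0 is the no-effect control and ±100 the full control effect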
In short: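 Screening format detects activators and inhibitors alike: ME-180 SIE-bla cells stimulated at 40 pM IL-6 for 5 hrs with compound, then dual-emission beta-lactamase read at 405 nm excitation.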

[4] = target: Glucocorticoid receptor (Homo sapiens) (UniProt P04150); test: GR-GFP Redistribution (AID 450;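 active means compounds whose dose series gives a full or clear partial fitted curve of increased nuclear translocation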; further: potency means the concentration at half of the fitted maximal effect); details: U2OS GR-GFP nuclear translocation, laser cytometry, 2 h; series mostly up to 20.6 µM
Chain of Glucocorticoid receptor (Homo sapiens) (P04150 whole entry, looked up): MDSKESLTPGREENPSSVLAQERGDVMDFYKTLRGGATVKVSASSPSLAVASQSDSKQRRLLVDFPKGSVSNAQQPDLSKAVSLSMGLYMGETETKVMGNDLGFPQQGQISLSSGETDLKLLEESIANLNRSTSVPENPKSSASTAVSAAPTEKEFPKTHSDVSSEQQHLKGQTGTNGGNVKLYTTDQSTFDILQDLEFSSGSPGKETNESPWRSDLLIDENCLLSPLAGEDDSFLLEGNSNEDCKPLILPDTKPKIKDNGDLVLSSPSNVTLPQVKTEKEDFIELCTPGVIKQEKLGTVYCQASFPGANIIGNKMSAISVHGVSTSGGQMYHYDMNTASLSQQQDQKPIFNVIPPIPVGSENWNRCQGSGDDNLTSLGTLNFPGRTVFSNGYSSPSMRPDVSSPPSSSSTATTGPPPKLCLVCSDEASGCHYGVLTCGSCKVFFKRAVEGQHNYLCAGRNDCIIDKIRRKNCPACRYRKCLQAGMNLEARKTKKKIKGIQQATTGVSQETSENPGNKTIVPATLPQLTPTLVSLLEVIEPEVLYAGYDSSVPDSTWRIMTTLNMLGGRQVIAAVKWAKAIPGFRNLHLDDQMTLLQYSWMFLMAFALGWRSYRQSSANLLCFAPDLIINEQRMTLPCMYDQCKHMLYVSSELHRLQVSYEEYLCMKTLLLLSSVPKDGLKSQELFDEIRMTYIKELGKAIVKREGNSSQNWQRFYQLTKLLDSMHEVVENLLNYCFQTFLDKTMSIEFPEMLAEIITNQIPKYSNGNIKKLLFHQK

CCOC(=O)c1ccc2nc(NC(NC(C)=O)(C(=O)OC)C(F)(F)F)sc2c1 (stereo not given)
inactive: activity change, negative = inhibition [1] -14% | activity change, negative = inhibition [2] -1.54% | activity, negative = inhibition [3] -10.8% | Potency [4] > 20.6 µM

Cn1c(=O)c2c3c(sc2n2c(SCC(=O)c4ccccc4)nnc12)COC(C)(C)C3
inactive: activity change, negative = inhibition [1] 5.44% | activity change, negative = inhibition [2] -28.1% | activity, negative = inhibition [3] 4.51% | Potency [4] > 20.6 µM

CN(C)/C=C1\N=C(c2ccc(Cl)cc2Cl)OC1=O
inactive: activity change, negative = inhibition [1] -19.5% | activity change, negative = inhibition [2] -5.67% | activity, negative = inhibition [3] 3.89% | Potency [4] > 20.6 µM

C[n+]1cccc(CNC(=O)/C=N/O)c1
inactive: activity change, negative = inhibition [1] -0.78% | activity change, negative = inhibition [2] 2.4% | activity, negative = inhibition [3] 7.83% | Potency [4] > 20.6 µM

CC1CN(c2oc(-c3cccs3)nc2C#N)CC(C)O1 (stereo not given)
inactive: activity change, negative = inhibition [1] 3.54% | activity change, negative = inhibition [2] 5.83% | activity, negative = inhibition [3] 14.9% | Potency [4] > 20.6 µM

COc1cccc(C2/C(=C(/O)c3cnn(-c4ccccc4)c3C)C(=O)C(=O)N2CCN(C)C)c1OC (stereo not given)
inactive: activity change, negative = inhibition [1] -4.08% | activity change, negative = inhibition [2] 5.52% | activity, negative = inhibition [3] 3.83% | Potency [4] > 20.6 µM

CN(C)C(=O)COn1c(SCC(=O)N(C)C)nc2ccccc2c1=O
inactive: activity change, negative = inhibition [1] 6.36% | activity change, negative = inhibition [2] 14.2% | activity, negative = inhibition [3] 2.27% | Potency [4] > 20.6 µM

CN1CCN(Cc2c(O)ccc3c(-c4ccccc4)cc(=O)oc23)CC1
inactive: activity change, negative = inhibition [1] -11.8% | activity change, negative = inhibition [2] -9.28% | activity, negative = inhibition [3] -7.33% | Potency [4] > 20.6 µM

COCCOC(=O)C1=C(C)OC(N)=C(C#N)C1c1ccco1 (stereo not given)
inactive: activity change, negative = inhibition [1] 0.22% | activity change, negative = inhibition [2] -14.6% | activity, negative = inhibition [3] -4.05% | Potency [4] > 20.6 µM

Cc1c(/C(O)=C2\C(=O)C(=O)N(CCN(C)C)C2c2cccs2)cnn1-c1ccccc1 (stereo not given)
inactive: activity change, negative = inhibition [1] 6.26% | activity change, negative = inhibition [2] -10.6% | activity, negative = inhibition [3] -3.53% | Potency [4] > 20.6 µM

CCCC(=O)Nc1sc2c(c1C#N)CCCC2
inactive: activity change, negative = inhibition [1] -16.2% | activity change, negative = inhibition [2] -0.791% | activity, negative = inhibition [3] 8.33% | Potency [4] > 20.6 µM

CCOC(=O)c1c(C)[nH]sc1=S
inactive: activity change, negative = inhibition [1] 4.4% | activity change, negative = inhibition [2] -1.05% | activity, negative = inhibition [3] -4.25% | Potency [4] > 20.6 µM

COc1ccc[nH]c1=O
inactive: activity change, negative = inhibition [1] 14.3% | activity change, negative = inhibition [2] -4.63% | activity, negative = inhibition [3] 3.09% | Potency [4] > 20.6 µM

CN1C(=O)CC(N2CCN(c3ccc(Cl)c(Cl)c3)CC2)C1=O (stereo not given)
inactive: activity change, negative = inhibition [1] 17.6% | activity change, negative = inhibition [2] 16.8% | activity, negative = inhibition [3] 0.709% | Potency [4] > 20.6 µM

Cc1ccc(NC(=O)CSc2nnc(-c3ccco3)c(-c3ccco3)n2)cc1
inactive: activity change, negative = inhibition [1] 0.107% | activity change, negative = inhibition [2] -24.9% | activity, negative = inhibition [3] -23.9% | Potency [4] > 20.6 µM

Cc1ccccc1NC(=O)NCCc1nc2ccccc2[nH]1
inactive: activity change, negative = inhibition [1] -3.68% | activity change, negative = inhibition [2] -10.3% | activity, negative = inhibition [3] -7.53% | Potency [4] > 20.6 µM

Cc1c(/C(O)=C2/C(=O)C(=O)N(CCN3CCOCC3)C2c2cccnc2)cnn1-c1ccccc1 (stereo not given)
inactive: activity change, negative = inhibition [1] -11.6% | activity change, negative = inhibition [2] -1.03% | activity, negative = inhibition [3] -0.626% | Potency [4] > 20.6 µM

OCCN=C(c1ccccc1)C12CN3CN(CN(C3)C1)C2
inactive: activity change, negative = inhibition [1] 6.77% | activity change, negative = inhibition [2] -21.4% | activity, negative = inhibition [3] 3.31% | Potency [4] > 20.6 µM

CCCCC1CC1C(=O)Nc1ccc(OC)c(OC)c1 (stereo not given)
inactive: activity change, negative = inhibition [1] -2.76% | activity change, negative = inhibition [2] 3.38% | activity, negative = inhibition [3] 6.67% | Potency [4] > 20.6 µM

CCCCSc1nc(O)c(C2OC(=O)c3c2ccc(OC)c3OC)c(=O)n1C (stereo not given)
inactive: activity change, negative = inhibition [1] -4.1% | activity change, negative = inhibition [2] 1.82% | activity, negative = inhibition [3] -7.44% | Potency [4] > 20.6 µM

COc1ccccc1C1/C(=C(\O)c2ccc3c(c2)OCCO3)C(=O)C(=O)N1CCCN(C)C (stereo not given)
inactive: activity change, negative = inhibition [1] 8.19% | activity change, negative = inhibition [2] -5.11% | activity, negative = inhibition [3] 4.48% | Potency [4] > 20.6 µM

COC(=O)c1ccc(Cn2c(O)c(N=O)c3ccccc32)o1
inactive: activity change, negative = inhibition [1] -14.4% | activity change, negative = inhibition [2] 18.3% | activity, negative = inhibition [3] 3.14% | Potency [4] > 20.6 µM

Cn1ncc(N=Cc2c(O)ccc3ccccc23)c1C(=O)N1CCOCC1
inactive: activity change, negative = inhibition [1] 1.1% | activity change, negative = inhibition [2] -28.4% | activity, negative = inhibition [3] -16.5% | Potency [4] > 20.6 µM

c1coc(-c2nnc3sc(-c4cccs4)nn23)c1
inactive: activity change, negative = inhibition [1] -11.6% | activity change, negative = inhibition [2] -8.1% | activity, negative = inhibition [3] -3.51% | Potency [4] > 20.6 µM

CCCOc1cccc(C2/C(=C(/O)c3ccccc3)C(=O)C(=O)N2CCN(C)C)c1 (stereo not given)
inactive: activity change, negative = inhibition [1] 5.11% | activity change, negative = inhibition [2] 24.1% | activity, negative = inhibition [3] 0.936% | Potency [4] > 20.6 µM
